A short description of test [1]: Confirmation and Secondary Assay for Modulators of Hemoglobin Beta Chain Splicing at IVS2 654 locus (AID 910).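 Also: HeLa cells stably carrying EGFP split by mutant beta-globin IVS2-654 intron; % of control where 0% means no effect.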 In outline: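 HeLa cells stably expressing EGFP interrupted by β-globin IVS2-654 intron, seeded overnight in Opti-MEM/2% FCS, then treated 2 days at 37 °C. Restored splicing read as total peak GFP intensity per well by laser scanning cytometry (488 nm excitation, 500–520 nm emission); 500 nM antisense PNA as control.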

A short description of test [2]: qHTS Assay for Identification of Small Molecule Agonists for Thrombopoietin (TPO) Signaling Pathway (AID 917). Also: % is scaled to controls: 0 for no effect and ±100 for the full control effect. In outline:
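Cell-based luciferase reporter screen. Mouse Ba/F3 line stably expressing human TPO receptor; IL-3 removed overnight before plating. Co-treatment with compound and EC50 TPO (26 pM), 24 hrs at 37 C, then luminescence.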
A general note: Quantitative high-throughput screening tests each substance at several concentrations.

Test [3] can be described thus: Confirmation and Secondary Assay for Modulators of Hemoglobin Beta Chain Splicing at IVS2 705 locus (AID 930).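 Also: HeLa cells stably expressing the EGFP-705 splicing reporter; GFP fluorescence per well restored by corrected splicing of the IVS2-705 intron in EGFP; series mostly up to about 46 µM; % of control where 0% means no effect.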 The method, boiled down: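 Stable HeLa line with EGFP disrupted by mutant beta-globin intron 2 (705). Overnight attachment, then 2 days of compound at 37C, 5% CO2. Signal: peak GFP intensity summed over objects 5-250 µm.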
Test [4] deals with Muscarinic acetylcholine receptor M1 (Rattus norvegicus) (UniProt P08482). Put plainly: qHTS Assay for Antagonists of Acetylcholine Muscarinic M1 Receptor: Kinetic Measurement of Intracellular Calcium Response (AID 943).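 Also: Fluo-4 calcium signal as peak divided by basal fluorescence over 4 min; series mostly up to about 35 µM; nearly all actives have a fitted effect of over 75% in size.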 In outline:
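Antagonism is measured as inhibition of the carbachol-evoked calcium rise in CHO cells transfected with rat M1. Cells are dye-loaded, exposed to compound for 10 min, then stimulated with 100 nM carbachol (EC80).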

The target is the same in test [5]. Put plainly: qHTS Assay for Antagonists of Acetylcholine Muscarinic M1 Receptor: Measurement of IP-One Response (AID 944). Also: nearly all actives have a fitted effect of over 75% in size. The method, boiled down: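 Antagonist mode with rat M1 receptor transfected into CHO cells. Compound is added first for 10 min, carbachol at its EC80 follows for 30 min, and lysis reagents then allow TR-FRET detection of accumulated IP1.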

Test [6] has as its target Pyruvate kinase (Leishmania mexicana) (UniProt Q27686). Put plainly: qHTS Validation Assay for Inhibitors of Leishmania Mexicana Pyruvate Kinase (AID 945).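 Also: 0% = DMSO only neutral control wells.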 The method, boiled down: (§1)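 Mutant LmPYK (E451W), 0.2 nM, plus 0.5 mM PEP and 0.1 mM ADP in 50 mM imidazole pH 7.2 containing 0.01% Tween 20 and 0.05% BSA. Incubated 1 h at room temperature; luminescence via PKLight, normalized to DMSO.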

Test [7] in a line: Cell Viability - LYMP2-001 (AID 921).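 Also: cells exposed to compound for 24 h at 37 °C; nearly all actives have a fitted effect of over 70% in size.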 Also: potency is read from the fitted curve at half-maximal effect. In outline: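 Steps: seed 2500 lymphoblastoid cells/well; 5 hr, 37 C; add compound; 24 hr, 37 C; CellTiter-Glo reagent, 30 min room temperature; read luminescence. Concentration-response modeled by Hill equation for AC50.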
Test [8] can be described thus: Cell Viability - LYMP1-002 - Assay at 16 hr (AID 948). Also: potency is read from the fitted curve at half-maximal effect. In outline:
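Seed 2500 LYMP1-002 cells per well in complete medium and hold 5 hr at 37 C. Add compound across a concentration series and incubate 16 hr at 37 C. Add CellTiter-Glo, wait 30 min at room temperature, read luminescence.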

A short description of test [9]: MultiTox-Fluor Cytotoxicity Assay - LYMP1-002 - Live Cells (AID 955). Also: % is scaled to controls: 0 for no effect and ±100 for the full control effect. In outline:
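Cells were seeded at 2500 per well and incubated 5 hr. Compounds were then added for 16 hr at 37 C, followed by MultiTox-Fluor reagent for 60 min at room temperature and fluorescence reading of viable-cell protease signal.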

Test [10] can be described thus: MultiTox-Fluor Cytotoxicity Assay - LYMP1-002 - Dead Cells (AID 960). Also: nearly all actives have a fitted effect of over 60% in size. Also: potency is read from the fitted curve at half-maximal effect. In outline:
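Cells were plated, rested 5 hr, then treated with compound dilution series for 16 hr at 37 C. After adding substrate reagent and 60 min at room temperature, dead-cell protease fluorescence gave concentration-response curves fitted by the Hill equation.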

The nature of test [11]: MultiTox-Fluor Cytotoxicity Assay - LYMP1-003 - Dead Cells (AID 961). Also: nearly all actives have a fitted effect of over 70% in size. Also: potency is read from the fitted curve at half-maximal effect. In outline:
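LYMP1-003 human lymphoblastoid cells (2500/well) exposed to compound 16 h at 37 C in complete medium; dead-cell protease read with bis-AAF-R110 fluorescence (Ex/Em 485/520) after 60 min at room temperature. Normalized to DMSO and 15 uM tetraoctylammonium bromide; AC50 from Hill fit.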

Test [12] in a line: Cell Viability - LYMP1-003 - Assay at 24 hr (AID 963). Also: potency is read from the fitted curve at half-maximal effect. The method, boiled down: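 Cytotoxicity is scored as a concentration-dependent fall in ATP-linked luciferase signal in human lymphoblastoid LYMP1-003 cells treated 24 hr at 37 C in complete culture medium.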
A short description of test [13]: Cell Viability - LYMP1-003 - Assay at 40 hr (AID 964). Also: nearly all actives have a fitted effect of over 60% in size. Also: potency is read from the fitted curve at half-maximal effect. The method, boiled down:
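Luminescent ATP signal (CellTiter-Glo) served as the viability read-out after 40 hr compound treatment of human lymphoblastoid LYMP1-003 cells at 37 C. Decreases in ATP were fitted with the Hill equation to give AC50.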

Test [14] can be described thus: Cell Viability - LYMP2-003 (AID 965).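 Also: cells exposed to compounds for 24 h before reading; nearly all actives have a fitted effect of over 50% in size.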 Also: potency is read from the fitted curve at half-maximal effect. In outline:
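Seed 2500 lymphoblastoid cells/well; incubate 5 hr, 37 C; add compounds; incubate 24 hr, 37 C; add CellTiter-Glo, 30 min RT; read luminescence. AC50 from Hill fit.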

Test [15] is described as follows: Cell Viability - LYMP2-004 (AID 966).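 Also: cells exposed to compound for 24 h; nearly all actives have a fitted effect of over 65% in size.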 Also: potency is read from the fitted curve at half-maximal effect. The method, boiled down:
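qHTS cytotoxicity: human lymphoblastoid line, 24 hr compound treatment, 37 C, complete medium. Viability read as cellular ATP via luciferase luminescence; tetraoctylammonium bromide served as positive control.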

Test [16] can be described thus: qHTS Assay for Identification of Small Molecule Agonists for Hypoxia Response Element Signaling Pathway (AID 914; active = well fitted activation curve with a large enough effect in the signal ratio, with a control signal flat, not every such curve was filed as active; the % refers to the signal ratio; also: % of control where 0% means no effect). To be noted: ME-180 (cervical carcinoma) HRE-bla reporter, beta-lactamase ratio, CoCl2, 17 h; hits give high values. In outline:
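Reporter activity (beta-lactamase, CCF4 460nm/530nm ratio) in HRE-bla ME-180 cells is recorded after 17 h compound exposure with EC50 CoCl2 at 37 degrees Celsius. AC50 values come from titration data.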

Test [17] can be described thus: MultiTox-Fluor Cytotoxicity Assay - LYMP1-001 - Live Cells (AID 947).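 Also: 0% = DMSO only and full inhibition = tetraoctylammonium bromide control.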
For test [18], the target named is Cytochrome P450 2C19 (Homo sapiens) (UniProt P33261). Put plainly: qHTS Assay for Inhibitors and Substrates of Cytochrome P450 2C19 (AID 899). Also: % is scaled to controls: 0 for no effect and ±100 for the full control effect; nearly all actives have a fitted effect of over 60% in size. The method, boiled down: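 Luminescent read-out of luciferin formed from Luciferin-H EGE (10uM, equal to KM). Enzyme 5nM in 50mM KPO4; compound added, 10 min at 37C, then NADPH regenerating system for 60 min at 37C. Full inhibition defined by 57uM ketoconazole.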

Test [19] in a line: qHTS Assay for Identification of Small Molecule Antagonists for Thrombopoietin (TPO) Signaling Pathway (AID 918). Also: potency is read from the fitted curve at half-maximal effect; nearly all actives have a fitted effect of over 60% in size. The note with it: TPO-dependent cell signaling reporter, antagonist mode. In outline:
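Inhibitors of TPO signaling are sought by stimulating IL-3-starved murine Ba/F3 cells (human TPO receptor, Glycoprotein IIb-driven luciferase) with TPO at its EC50 of 26 pM alongside compound. After 24 hrs at 37 C, reporter luminescence is measured.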

Test [20] concerns the target Pyruvate kinase (Leishmania mexicana) (UniProt Q27686). Put plainly: qHTS Validation Assay for Activators of Leishmania Mexicana Pyruvate Kinase (AID 959). In outline: as §1

Values without a mark were called inactive. Inconclusive results are not listed. The source made the active and inactive calls. Unless noted, calls follow the shape of the dose curve; as a rule, active = well fitted curve in the direction sought with a large enough effect; inconclusive = small, poorly fitted or top-dose-only effect, or another doubt; inactive = no such curve, though single readings can be large; an effect the other way counts as inactive or inconclusive.

Sequence of Muscarinic acetylcholine receptor M1 (Rattus norvegicus) (P08482 whole entry, looked up): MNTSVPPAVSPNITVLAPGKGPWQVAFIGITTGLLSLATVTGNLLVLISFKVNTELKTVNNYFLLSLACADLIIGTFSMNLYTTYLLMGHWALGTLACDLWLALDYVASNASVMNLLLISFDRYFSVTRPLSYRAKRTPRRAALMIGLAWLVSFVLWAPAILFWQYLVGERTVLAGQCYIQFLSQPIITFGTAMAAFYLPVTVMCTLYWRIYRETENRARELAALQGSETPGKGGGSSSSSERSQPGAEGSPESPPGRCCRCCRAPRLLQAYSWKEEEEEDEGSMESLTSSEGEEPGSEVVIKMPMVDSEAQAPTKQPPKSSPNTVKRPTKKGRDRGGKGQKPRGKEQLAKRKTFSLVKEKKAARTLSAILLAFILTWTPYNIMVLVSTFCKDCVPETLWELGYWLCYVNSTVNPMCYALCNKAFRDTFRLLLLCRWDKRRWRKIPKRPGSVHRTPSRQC
Sequence of Cytochrome P450 2C19 (Homo sapiens) (P33261 whole entry, looked up): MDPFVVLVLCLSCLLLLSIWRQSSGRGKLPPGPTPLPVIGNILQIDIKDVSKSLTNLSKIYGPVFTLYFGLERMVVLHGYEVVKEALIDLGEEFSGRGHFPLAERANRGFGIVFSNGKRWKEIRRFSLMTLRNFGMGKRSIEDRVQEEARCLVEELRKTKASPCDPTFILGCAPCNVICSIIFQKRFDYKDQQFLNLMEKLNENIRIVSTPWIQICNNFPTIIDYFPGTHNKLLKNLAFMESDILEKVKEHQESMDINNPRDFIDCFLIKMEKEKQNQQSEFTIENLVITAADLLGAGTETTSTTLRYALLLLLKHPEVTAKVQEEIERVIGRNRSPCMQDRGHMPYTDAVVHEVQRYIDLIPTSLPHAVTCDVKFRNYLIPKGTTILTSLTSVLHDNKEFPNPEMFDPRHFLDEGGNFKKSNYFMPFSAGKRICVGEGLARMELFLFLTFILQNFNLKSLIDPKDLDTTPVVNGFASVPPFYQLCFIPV
Sequence of Pyruvate kinase (Leishmania mexicana) (Q27686 2-499 E452W): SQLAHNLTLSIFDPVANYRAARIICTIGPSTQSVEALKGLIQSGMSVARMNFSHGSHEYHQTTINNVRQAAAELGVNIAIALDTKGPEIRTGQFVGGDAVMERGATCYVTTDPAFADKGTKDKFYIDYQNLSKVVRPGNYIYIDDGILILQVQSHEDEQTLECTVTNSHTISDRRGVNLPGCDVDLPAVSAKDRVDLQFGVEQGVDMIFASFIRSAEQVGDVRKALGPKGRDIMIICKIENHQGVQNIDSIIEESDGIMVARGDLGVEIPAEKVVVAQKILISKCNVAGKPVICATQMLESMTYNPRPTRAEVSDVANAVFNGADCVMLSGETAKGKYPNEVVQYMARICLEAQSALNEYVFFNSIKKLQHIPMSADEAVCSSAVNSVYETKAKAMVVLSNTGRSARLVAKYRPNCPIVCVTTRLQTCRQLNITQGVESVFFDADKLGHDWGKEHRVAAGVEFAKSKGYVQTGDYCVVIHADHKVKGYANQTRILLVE

In the case of `C[N+]1(CCCCC[N+]2(C)CCCC2)CCCC1`, the result in [1], in test [2], in [3], in test [4] and in test [6] was inactive. In addition, the Potency entry in test [5] is “inactive”.
In the case of `Cc1ccc(C(=O)C(C)CN2CCCCC2)cc1` (stereo not drawn), the compound was classed as inactive in test [1] and in test [3].
On to `O=C1OC(c2ccc(O)cc2)(c2ccc(O)cc2)c2ccccc21`, for which the call in test [1] and in test [3] was inactive. Besides, the Potency entry in test [7], in [8], in test [9], in test [11], in test [12] and in [13] was “inactive” each time. Besides, the Potency result in [14] and in [15] was “inactive” each time. Also, the Potency in test [10] is 15.8 µM (active).
`Cc1c(N(C)CS(=O)(=O)O)c(=O)n(-c2ccccc2)n1C`: the compound was classed as inactive in test [1] and in test [3]. The activation in [16] was -4.84%.
Consider `CC(=O)Oc1ccc(C(c2ccc(OC(C)=O)cc2)c2ccccn2)cc1`, for which the compound was classed as inactive in test [1] and in test [3]. The Potency entry in test [7], in test [17], in test [8], in test [9], in test [10] and in test [11] was “inactive” each time. The Potency result in [12], in [13], in test [14] and in test [15] was “inactive” each time.
On to `Oc1c(Cl)cc(Cl)cc1Sc1cc(Cl)cc(Cl)c1O`, for which the compound was classed as inactive in test [1] and in [3]. Further, the Potency in test [7] and in [13] was 39.8 µM (active) throughout. The Potency result in test [17], in test [8], in [9], in test [10], in test [11] and in test [12] was “inactive” each time.
Take `CC(C)(C)CC(C)(C)c1ccc(OCCOCC[N+](C)(C)Cc2ccccc2)cc1`: the compound was called inactive in test [1] and in test [3]. The Potency is 20 µM (active) in [7]; 50.1 µM (active) in test [8]; 50.1 µM (active) in test [12]; 31.6 µM (active) in test [13]; 39.8 µM (active) in test [14]; 39.8 µM (active) in test [15].
For `COc1c(C)c2c(c(O)c1C/C=C(\C)CCC(=O)O)C(=O)OC2`, the Potency entry in [18] is “inactive”. Besides, the call in test [1] and in test [3] was inactive.
Turning to `Nc1ccc(C(=O)O)cc1`, the call in [1] and in [3] was inactive. Moreover, the Potency result in test [7], in test [8], in test [9], in test [10], in test [11] and in [12] was “inactive” in each case. The Potency entry in [13], in [14] and in [15] was “inactive” each time.
As to `CCN(CCCCOC(=O)c1ccc(OC)c(OC)c1)C(C)Cc1ccc(OC)cc1` (stereo not drawn), the compound was called inactive in test [1] and in test [3].
With `CCCn1c(=O)[nH]c(=O)c2[nH]cnc21`, the Potency result in [18] is “inactive”. Besides, the call in [2] and in test [6] was inactive.
In the case of `CN(C)/N=N/c1nc[nH]c1C(N)=O`, the outcome in test [1] and in test [3] was inactive. The Potency entry in [7], in test [17], in test [8], in test [9], in test [10] and in test [11] was “inactive” each time. Further, the Potency result in test [12], in test [13], in [14] and in test [15] was “inactive” in each case.
Consider `Oc1ccc(O)cc1`, for which the Potency entry in test [18] was “inactive”. The Potency in test [19] was 12.6 µM (active); in test [7], 25.1 µM (active); in [8] it was 31.6 µM (active); in [10], 12.6 µM (active); in [11], 12.6 µM (active); in [12] it was 39.8 µM (active). Besides, the Potency is 12.6 µM (active) in test [13], 39.8 µM (active) in test [14] and 39.8 µM (active) in test [15]. Also, the outcome in [3], in test [4] and in [6] was inactive.
As to `C=C(CC)C(=O)c1ccc(OCC(=O)O)c(Cl)c1Cl`, the call in test [1] and in test [3] was inactive. Besides, the Potency is 50.1 µM (active) in test [7], 31.6 µM (active) in test [10], 50.1 µM (active) in test [11] and 50.1 µM (active) in [14]. In addition, the Potency entry in test [17], in [9] and in test [12] was “inactive” each time.
Consider `COC1=CC(=O)C[C@@H](C)[C@]12Oc1c(Cl)c(OC)cc(OC)c1C2=O`, for which the call in test [1] and in test [3] was inactive. In addition, the Potency entry in test [7], in test [17], in [8], in test [9], in [11] and in [12] was “inactive” each time. In addition, the Potency entry in test [14] and in [15] was “inactive” in each case.
For `O=c1ccc2ccccc2o1`, the compound was classed as inactive in test [1] and in test [3]. Also, the Potency entry in test [7], in [17], in test [8], in [9], in test [10] and in [11] was “inactive” throughout. Moreover, the Potency result in test [12], in test [13], in test [14] and in [15] was “inactive” throughout.
For the compound `CC/C(=C(/CC)c1ccc(O)cc1)c1ccc(O)cc1`, the call in test [1] and in test [3] was inactive. The Potency entry in [7], in test [17], in test [8], in [9], in test [11] and in test [12] was “inactive” in each case. Also, the Potency result in test [14] and in [15] was “inactive” in each case.
As to `O=C(O)c1cc2cc(Cc3cccnc3)ccc2o1`, the compound was classed as inactive in test [1], in test [2], in test [3] and in test [20]. The Potency entry in test [5] is “inactive”.
For the compound `C=CCc1ccc(O)c(OC)c1`, the outcome in test [1] and in test [3] was inactive. In addition, the Potency entry in test [7], in test [17], in [8], in test [9], in test [10] and in test [11] was “inactive” in each case. Besides, the Potency result in test [12], in test [13], in test [14] and in test [15] was “inactive” in each case.
Regarding `COc1cc(-c2ccc(=O)[nH]n2)ccc1OC(F)F`, the Potency entry in test [18] is “inactive”. The call in [2], in test [4] and in test [6] was inactive.

(Values after PubChem BioAssay (NCATS).)
